# Source: PubChem BioAssay (National Center for Advancing Translational Sciences (NCATS))
# Rows were chosen to be rich in hits. Some 10% of all compounds tested hit in one or more screens of this group.
# hNpr1 antagonist = human Npr1 receptor antagonism; P16066; HEK293 hNpr1 GloSensor cGMP, ANP-stimulated luminescence; Potency, µM (titrated, usually from 46.3 µM), for the others: at the top dose activity change, negative = inhibition, hits mostly inhibitors; 1.6% of 76,000 active; calls by dose curve; further: on the % scale 0 is the no-effect control and ±100 the full control effect; nearly all actives have a fitted effect of over 60% in size
#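 HEK293 cells stably expressing human Npr1 and cGMP GloSensor pGS-40F, loaded 2 h with 2% GloSensor reagent, given compound 30 min at room temperature. Luminescence read before and 20 min after 0.1 nM hNppA.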
# GPT2 inhibitor = inhibitors of human GPT2 alanine aminotransferase; Q8TD30; Recombinant GPT2, coupled pyruvate oxidase/HRP Amplex Red fluorescence; Potency, µM (titrated, usually from 57.7 µM), without a hit: top-dose activity change, negative = inhibition, actives largely listed as inhibitors; 0.25% of 100,000 active; AID 1671188; further: on the % scale 0 is the no-effect control and ±100 the full control effect; nearly all actives have a fitted effect of over 60% in size
# Target sequence (Q8TD30 whole entry, looked up): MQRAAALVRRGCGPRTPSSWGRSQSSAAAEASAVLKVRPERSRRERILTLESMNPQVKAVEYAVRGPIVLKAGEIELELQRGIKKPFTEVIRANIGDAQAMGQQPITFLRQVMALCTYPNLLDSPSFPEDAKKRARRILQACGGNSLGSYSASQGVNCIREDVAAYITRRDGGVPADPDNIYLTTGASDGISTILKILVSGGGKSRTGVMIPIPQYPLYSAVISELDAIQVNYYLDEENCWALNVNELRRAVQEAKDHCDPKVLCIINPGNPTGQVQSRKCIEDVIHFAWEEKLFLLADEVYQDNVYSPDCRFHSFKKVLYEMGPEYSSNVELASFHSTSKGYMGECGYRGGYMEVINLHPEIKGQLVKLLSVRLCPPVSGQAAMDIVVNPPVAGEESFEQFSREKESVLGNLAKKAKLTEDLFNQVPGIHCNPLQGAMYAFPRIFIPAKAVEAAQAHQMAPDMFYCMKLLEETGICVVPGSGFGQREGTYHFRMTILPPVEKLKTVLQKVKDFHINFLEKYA
#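 Fluorescence of coupled pyruvate oxidase/HRP/Amplex Red system (50uM Amplex, 30 min, dark) reports pyruvate formed by GPT2. Enzyme reaction: 10ng/uL GPT2, 2mM L-alanine, 250uM a-KG, 30 min room temperature, pH 7.5; 50uM AOA control.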
# FLuc inh-1 = blocks purified firefly luciferase enzyme activity; P08659; purified P. pyralis luciferase, luminescence, biochemical; Potency, µM (titrated, usually from 115 µM), usual class: inhibitors; 2.5% of 76,000 active; AID 1347043; further: on the % scale 0 is the no-effect control and ±100 the full control effect; nearly all actives have a fitted effect of over 65% in size
#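 Biochemical qHTS: compound (6-point titration) added to 10uM D-luciferin plus 10uM ATP in Tris acetate pH 7.5 buffer with Mg, Tween-20 and BSA, then purified enzyme at 10nM; light output imaged.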
# HEK293 tox = kills HEK 293 cells; HEK 293 viability, ATP luminescence (CellTiter-Glo), 48-72 h; Potency, µM (series often up to 115 µM), for the others: at the highest dose activity change, negative = cytotoxicity, actives largely listed as inhibitors; AID 1345083; 6.6% of 94,000 active; further: on the % scale 0 is the no-effect control and ±100 the full control effect; nearly all actives have a fitted effect of over 60% in size
#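 250 HEK 293 cells/well; compound by pintool; incubated 48 or 72 hr at 37 degree Celsius; CellTiter-Glo added, 10 min RT, luminescence imaged.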
# 3T3 cytotox = cytotoxic compounds in NIH 3T3 cells. 4.3% of 94,000 active. Potency, µM (titrated, usually from 96.7 µM), inactives show at the highest dose activity change, negative = cytotoxicity, hits mostly inhibitors. NIH 3T3 viability, CellTiter-Glo ATP luminescence, 48-72 h; further: on the % scale 0 is the no-effect control and ±100 the full control effect; nearly all actives have a fitted effect of over 55% in size
#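 Cells were seeded at 400 per well, treated with pin-transferred compound, and kept 48 or 72 hr at 37 °C before CellTiter-Glo addition and luminescence imaging of cellular ATP.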
# FLuc SDR -ATP = firefly luciferase binding stabilization, ATP absent; AID 1963318; Potency, µM (titrated, usually from 32.7 µM), for inactives: at the top dose activation (signal gain), usual class: activators; Purified FLuc-C-HiBiT, Nano-Glo HiBiT luminescence, no ATP; 7.8% of 1,300 active; shares compounds with FLuc inh-1; further: nearly all actives have a fitted effect of over 55% in size
# FLuc SDR ATP = stabilizes firefly luciferase with ATP present; 8.7% of 1,300 active; purified FLuc-C-HiBiT + ATP, HiBiT complementation luminescence; shares compounds with FLuc inh-1; AID 1963319; Potency, µM (doses to about 32.7 µM), for inactives: at the top dose activation (gain of signal), most hits filed as activators;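 further: signal reports ligand binding via conformational change of the enzyme rather than luciferase catalysis; % of control where 0% means no effect; nearly all actives have a fitted effect of over 55% in size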
# FLuc inh-2 = firefly luciferase enzyme inhibition; shares compounds with FLuc inh-1; purified FLuc-C-HiBiT enzyme, luciferin luminescence; Potency, µM (doses to about 32.7 µM), for the others: at the top dose activity change, negative = inhibition, hits mostly inhibitors; 42% of 1,300 active; AID 1963320; further: on the % scale 0 is the no-effect control and ±100 the full control effect; nearly all actives have a fitted effect of over 70% in size
# Numbers without * were called inactive; i = inactive; ? = inconclusive; . = no result shown; [ ] = another dose, or the depositor's remark. Unless noted, the call rests on the fitted dose curve; in most records, active means well fitted curve in the direction sought with a large enough effect; inconclusive means small, poorly fitted or top-dose-only effect, or another doubt; inactive means no such curve, though single readings can be large; an effect the other way counts as inactive or inconclusive. Potency means the concentration at half of the fitted maximal effect.
SMILES,hNpr1 antagonist,GPT2 inhibitor,FLuc inh-1,HEK293 tox,3T3 cytotox,FLuc SDR -ATP,FLuc SDR ATP,FLuc inh-2
Cc1ccc(/C=C/C(=O)N2CCC(c3nc4ccccc4o3)CC2)cc1,.,.,.,.,.,12%,?,?
CN(C)C(=O)C1CN(C(=O)CCC(=O)c2ccc(F)cc2)CC12CCOCC2 (stereo unspecified),-9%,2%,i,-11%,-2%,.,.,.
Cc1cc(-c2cc3c(cn2)CN(Cc2cnc[nH]2)CCN3)ccn1,.,.,.,.,.,29%[49.3 µM],19%[49.3 µM],18µM*
CCNC(=O)c1ccc2c(c1)OCCN(c1cccc(OC(F)(F)F)c1)C2,-29%[70.6 µM],?,i,?,?,.,.,.
CC(C)c1ccc(CC(=O)N2CCCc3ncc(C(=O)N(C)Cc4ccccc4)cc32)cc1,-20%,-28%,i,?,?,.,.,.
O=C1CC(c2ccccc2)N(C(=O)CNS(=O)(=O)c2ccccc2)CCCCCCN1 (stereo unspecified),-3%,-1%,i,-15%,-15%,.,.,.
CCC[C@H](C)Oc1nc(N)c2[nH]c(=O)n(CCCCCN3CCCCC3)c2n1,.,.,.,.,.,13%,9%,-3%
COc1ccc(Nc2ccnc(N3CCC(NC(=O)Nc4ccccc4)CC3)n2)cc1,.,-5%,.,?,?,.,.,.
Cn1cc(CN2CCOc3cc([S+](=O)([O-])Nc4ccccc4)ccc3C2)cn1,-7%[70.6 µM],3%[88.5 µM],i,?,-21%[138 µM],.,.,.
O=C(NCc1ccc(F)cc1)c1cnc2n1CCN(CCc1ccccc1)CC2,-6%[70.6 µM],0%[88.5 µM],i,?,?,.,.,.
COc1ccc(F)c(CN2CCCC(O)(CN3CCC(C)CC3)C2=O)c1 (stereo unspecified),9%,-8%,i,?,-2%,.,.,.
COc1cc(-c2nccc3c(=O)cc(N4CCOCC4)oc23)ccn1,5%[70.6 µM],2%[88.5 µM],i,-15%[172 µM],?,.,.,.
COc1ccc(-n2nc(C)c([C@@H]3C=C[C@@H](NC(=O)NCc4ccccc4)C3)c2C)cc1,8.9µM*,i,1.1µM*,?,?,?,19%[49.3 µM],6.4µM*
COC(=O)N1CCC2(CC1)CCN(Cc1cccs1)c1ccccc1O2,24%,-22%,i,?,?,.,.,.
CC(C)N[C@@H](Cn1ccc(=O)[nH]c1=O)C(=O)O,4%[70.6 µM],i,i,-21%[230 µM],-20%[230 µM],.,.,.
Cc1ccc(-c2cc3c(=O)n(CCNC(=O)C4CCCCC4)ccn3n2)c(C)c1,?,-18%,2µM*,?,?,?,?,2.5µM*
Cc1cn2c(=O)cc(COC(=O)c3cccc(NC(=O)COc4ccccc4Cl)c3)nc2s1,.,.,.,.,.,13%,9.9µM*,7µM*
COc1ccc(-c2cc3c(cn2)CN(C(C)=O)CCN3)cc1,.,.,.,.,.,28%[49.3 µM],18%[49.3 µM],13µM*
O=C(c1cc(Br)cn2ccnc12)N1CCC(N2CCCCCC2=O)CC1,0%,i,i,3%,-4%,.,.,.
O=C(Nc1ccc(Cl)cc1)N1CCn2c(nn(-c3ccc(C(F)(F)F)cc3)c2=O)C1,?,4%,i,?,?,.,.,.
Cc1ccc2nc([C@H]3CCN(C(C)C)C3)[nH]c2c1,28µM*,-8%[88.5 µM],7.9µM*,?,-25%[174 µM],17%[65.7 µM],16%[65.7 µM],?
O=C(CN1C(=O)NC2(CCCCC2)C1=O)N1CCCCC1,1%,i,i,14%,i,.,.,.
N#Cc1ccc(CN2C3CCC2CN(C(=O)c2ccncc2)C3)cc1,-7%[70.6 µM],4%[88.5 µM],i,?,?,.,.,.
CS(=O)(=O)Nc1ccc(-c2nc3ccccc3s2)cc1,.,.,.,.,.,?,?,2.2µM*
CC(C)c1ccc(C(=O)N2CCC(Oc3ccc(C(=O)N(C)C)cn3)CC2)cc1,-13%,i,i,?,-21%,.,.,.
Cc1ccc(Nc2ccnc(N3CCC(NC(=O)c4ccccc4)CC3)n2)cc1,.,i,.,?,?,.,.,.
Cc1ccc(C)c(N2CCN(C(=O)c3ccc(NC(=O)c4nsc5ccccc45)cc3)CC2)c1,.,.,.,.,.,17%,?,?
